Bioassay records deposited in PubChem BioAssay by Broad Institute.
Shown is part of a subset that was picked to be rich in hits.
Tgondii IFNg: T. gondii growth inhibition under IFN-gamma | activity change, negative = inhibition, % (concentration not given with the values) | actives 3.8% (n = 69,000) | Toxoplasma gondii growth in IFN-gamma-treated host cells; hits give low values | AID 1259416; in the data active means activity change below about -70%, passing the limit was not always enough;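 further: host cells are HeLa cells infected with Toxoplasma gondii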
Hits are given with their value; – = inactive; ! = not confirmed by another sample.

SMILES	Tgondii IFNg
Cc1ccccc1NC(=O)N1CCC(c2nc(CCNC(=O)C(C)C)cs2)CC1	–
COc1cccc(-c2ccc3c(c2)O[C@@H](CN(C)Cc2cccnc2)[C@H](C)CN([C@H](C)CO)S3(=O)=O)c1	–
CCc1ccc(CNC(=O)c2c(O)c3cccnc3n(-c3cccc(OC)c3)c2=O)cc1	–
COCC(=O)N(C)CCOc1c(C)ccc(C)c1C	-77.6
O=C(N[C@H]1CCCNC1)c1cn(C/C=C/c2ccccc2)nn1	–
CO[C@@H]1CC[C@@H]2[C@H]1OCCN2C(=O)N(C)C	–
CCc1ccc(NS(=O)(=O)c2cc3c4c(c2)CCN4C(=O)CC3)cc1	–
CC1=NC2(CCC(C(=O)NCc3ccc(F)cc3)CC2)C(=O)N1CC1CC1 (stereo not given)	–
CCN1c2cc(C)ccc2-n2cccc2C12CCN(S(=O)(=O)c1ccc3c(c1)CCCC3)CC2	-80.9
OCCN(Cc1cccnc1)Cc1cccn1-c1ccc(F)cc1F	–
Cc1nn(C)c(C)c1S(=O)(=O)N1CCC2(CC1)Nc1ccc(Cl)cc1-n1cccc12	–
Cc1cnn(Cc2nc(-c3ccc(NC(=O)c4ccc(C(F)(F)F)cc4)cc3)oc2C)c1	–
Cc1ccc(-c2nc3c(s2)CN(S(=O)(=O)c2cccc(Cl)c2C)CC3)cc1	-76
CCC(C)N(Cc1nc(C)ccc1O)C1CCCC1 (stereo not given)	–
O=C1c2ccccc2C(=O)N1N1C(=O)C2C3C=CC(C3)C2C1=O (stereo not given)	–
Cc1oc(-c2ccc(NC(=O)c3ccccc3F)cc2)nc1Cn1cccn1	–
Cc1nnsc1CN(C)Cc1cc(F)ccc1-n1cccn1	–
COc1cccc(Nc2nc(-c3nnc(-c4ccc(C)cc4)o3)nc3ccccc23)c1	–
COc1ccc(CN(CCN(C)C)c2ccccn2)cc1	–
CCOC(=O)Cn1nc2nnc(-c3ccc(F)cc3)c(-c3ccc(F)cc3)n2c1=O	–
C#C[C@]1(OC(C)=O)CCC2C3CCC4=CC(=O)CC[C@@H]4C3CC[C@@]21C (stereo not given in full)	-83!
CN(C)c1ccc(C(=O)c2ccccc2)cc1	–
Cn1c(CCNC(=O)C2CC3(CCNCC3)CN2)nc2ccccc21 (stereo not given)	–
Cc1csc(CN2C[C@H]3CCCO[C@H]3[C@H](N3CCCC3)C2)n1	–
CC(C)CSc1ncc(CNCCc2nc3ccccc3n2C)cn1	–
SMILES	Tgondii IFNg
OCc1ccc(-c2c(-c3ccccc3)ncn2Cc2ccc3c(c2)OCO3)o1	–
CCCC(C)C(=O)Nc1ccc(OC)cc1NC(=O)C(C)C (stereo not given)	–
Cc1nnc(SCC(=O)N2CCc3[nH]c4ccc(F)cc4c3C2)o1	–
Cc1cc2nc(C)c(CCC(=O)N3CCCC(c4nc5ccccc5[nH]4)C3)c(C)n2n1 (stereo not given)	–
c1nc(NN2CCCCC2)c2sccc2n1	–
CC[C@@]1(O)C(=O)OCc2c1cc1n(c2=O)Cc2cc3c(CN(C)C)c(O)ccc3nc2-1	-78
Cn1nc2c(c1C(=O)Nc1ccc(N3CCCCC3)c(F)c1)CCCC2	-95
c1ccc(-c2csc3ncnc(NCc4ccccn4)c23)cc1	-74
CCOCC(=O)N1CCCCC1CCc1ccc(O)cc1 (stereo not given)	–
Cc1oc(-c2ccc(OC(C)C)cc2)nc1CN(c1ccccc1)S(=O)(=O)c1cccs1	–
COc1ccccc1-c1nc(Cn2nnc(C(=O)Nc3cc(Cl)ccc3C)c2C)c(C)o1	–
Cn1ccc2c(-c3cc(N4CCCCC4)ncn3)ccnc21	–
CCOc1ccc(NC(=O)c2nc3ccccc3nc2-n2nc(C)cc2C)cc1	-99
O[C@@H]1CN(Cc2cccc3cccnc23)CC[C@H]1c1ccc(F)cc1	–
COc1cccc(-c2nc3c(s2)CN(C(=O)Nc2ccccc2C)CC3)c1	–
O=c1oc2ccccc2n1C1CCCN(CC2=Cc3ccccc3OC2)C1 (stereo not given)	–
Cn1cc(-c2[nH]c3cc(NC(=O)[C@H](N)C4CCCCC4)cc4c3c2C=NNC4=O)cn1	-78
Cc1ccc(S(=O)(=O)NCCc2csc(-c3ccc(Cl)cc3)n2)cc1C	-83
Cc1nc(N2CCOCC2)nc2c1COCC21CCN(C(=O)C2CC2)C1 (stereo not given)	–
Cc1noc([C@H]2C[C@@H]3CCN(S(=O)(=O)N(C)C)C[C@@H]3O2)n1	–
CC(C)N(Cc1ccccc1)S(=O)(=O)c1cccs1	–
O=C(NCCc1csc(-c2ccc(Cl)cc2)n1)c1ccccc1	–
COc1ccc(-c2nnc(-c3nc(NCc4ccc(C)cc4)c4ccccc4n3)o2)cc1	–
Cc1cc(N2CCCN(Cc3cn(C)nc3-c3ccccc3)CC2)ccn1	–
COc1ccc(-c2nc3c(s2)CN(C(=O)Nc2cc(C)ccc2C)CC3)cc1OC	–
SMILES	Tgondii IFNg
O=C(COc1ccc(-c2cnc3ccccc3n2)cc1)c1cccs1	-85
COCCN1CCC2(CC1)COCCN2Cc1csc(C)n1	–
CCc1cccc(NC(=O)Cn2c(=O)cc(C(=O)N3CCOCC3)c3ccccc32)c1	–
O=C(NC(=S)N1CCOCC1)c1ccccc1	–
CCOc1ccc(C(=O)NCCc2csc(-c3ccc(OC)cc3)n2)cc1	–
CCOc1ccc(-c2nc3c(s2)CN(S(=O)(=O)c2cccc(F)c2)CC3)cc1	–
CC(C)OCc1ncn2c1CN(C(=O)c1ccc3ccccc3n1)CCC2	–
Cc1oc(-c2ccccc2)nc1Cn1nnc(C(=O)Nc2ccccc2)c1C	–
CCn1c(=O)c(-c2nc(-c3cccc(OC)c3)no2)c(O)c2ccc(F)cc21	–
Cc1ccc(Sc2ccc(C(=O)c3ccccc3)cc2)cc1	-77.7
O=C(Sc1ccc(Cl)cc1)c1ccc(-c2cccs2)s1	-104
COc1ccc(Cl)cc1C(=O)NCCc1csc(-c2cccc(F)c2)n1	-90.1
Cc1c(Cl)cccc1NC(=O)c1c(O)c2ccccc2[nH]c1=O	–
COc1cccc2c1C(=O)c1c(O)c3c(c(O)c1C2=O)C[C@@](O)(C(C)=O)C[C@@H]3O[C@H]1C[C@H](N)[C@H](O)[C@H](C)O1	-71.7!
O=C(c1cccc(-c2ncc[nH]2)c1)N1CC[C@@H](c2ccc(F)cc2)[C@H](O)C1	–
O=C(c1cccs1)N1CCCn2c(nc(Cn3ccnc3)cc2=O)C1	–
COc1ccccc1-c1ccc2c(c1)O[C@H](CN(C)CC1CCOCC1)[C@@H](C)CN([C@H](C)CO)S2(=O)=O	–
Cn1cc(C(=O)Nc2cccc(C(=O)O)c2)cn1	–
Cc1nc(-c2cccc(F)c2)sc1CCNC(=O)COc1ccc(Cl)cc1	–
CN(C)c1nccc(C2CCN(c3ncccn3)CC2)n1	–
